Measured values reported in PubChem BioAssay AID583 (Sanford-Burnham Center for Chemical Genomics, 2007).
“And” between values parts separate entries of the source, which are not always exact repeats. Identical values can stand only once. About 80 (0.06%) of roughly 140,000 compounds were called active. Cut-off read from the data, not from the text of the source: active = displacement above about 50%; inactive = the rest. Shown is part of a subset that was picked to be rich in actives.

target: Heat shock 70 kDa protein 1A (Homo sapiens) (UniProt P0DMV8); assay: small molecules displacing fluorescent ligand from Hsp70 – biochemical, fluorescence polarization, primary screen (AID 583); details: Hsp70 fluorescence polarization probe displacement, mP; at 20 µM; active compounds read high;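 note: plate controls were vehicle for no effect and reference ligand for full effect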
Sequence (P0DMV8 whole entry, looked up): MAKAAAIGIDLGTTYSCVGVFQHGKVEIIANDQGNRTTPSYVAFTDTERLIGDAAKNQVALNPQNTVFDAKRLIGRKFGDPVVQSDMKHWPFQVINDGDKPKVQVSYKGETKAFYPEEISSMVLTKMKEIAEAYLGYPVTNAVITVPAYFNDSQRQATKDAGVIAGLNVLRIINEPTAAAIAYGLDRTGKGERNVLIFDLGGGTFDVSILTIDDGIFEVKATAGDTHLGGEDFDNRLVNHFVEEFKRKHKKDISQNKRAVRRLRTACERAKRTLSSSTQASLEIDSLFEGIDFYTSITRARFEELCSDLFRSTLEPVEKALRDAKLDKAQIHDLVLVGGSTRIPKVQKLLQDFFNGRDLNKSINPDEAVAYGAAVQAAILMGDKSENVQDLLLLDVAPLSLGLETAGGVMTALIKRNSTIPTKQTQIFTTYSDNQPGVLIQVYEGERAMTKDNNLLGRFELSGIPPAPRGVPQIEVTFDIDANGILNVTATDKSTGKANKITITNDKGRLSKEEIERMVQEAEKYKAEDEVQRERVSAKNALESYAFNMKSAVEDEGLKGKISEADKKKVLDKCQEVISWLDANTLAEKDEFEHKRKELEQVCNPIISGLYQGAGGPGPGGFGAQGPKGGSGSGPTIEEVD

displacement, inactive:
O=C1NN(c2ccc(Cl)cc2)C(=O)/C1=C\c1ccc(-c2cccc(C(=O)O)c2)o1 16.5%
O=[N+]([O-])c1cc(-c2nnc(-c3ccc(Br)o3)o2)cc([N+](=O)[O-])c1 0.4%
N#C/C(=C\c1ccc(-c2ccc(C(=O)O)cc2)o1)C(=O)NCc1ccco1 -4.4%
NC1=NC(=O)/C(=C/c2ccc(-c3ccc([N+](=O)[O-])cc3Br)o2)S1 44.5%
NC1=NC(=O)/C(=C\c2ccc(-c3ccc([N+](=O)[O-])cc3)o2)S1 -5.8%
Cc1ccc(N2C(=O)c3ccc(C(=O)O)cc3C2=O)c(C)c1 0.7%
COc1cc(C(=O)NC2CC3CCCC(C2)N3CC(=O)Nc2ccccc2)cc(OC)c1OC (stereo not given) 2%
COc1cc(C(=O)O)c(-n2c(C)ccc2C)cc1OC 6.6%
CCC(c1nnc(SCc2nc3ccccc3s2)n1Cc1ccccc1)N(C)C (stereo not given) -2.1%
O=C1NC(=S)N/C1=C/c1ccc(-c2cc([N+](=O)[O-])ccc2Cl)o1 17.3%
Nc1ccc(S(=O)(=O)O)c2cccc(S(=O)(=O)O)c12 6.4%
Cc1c(C#N)c2nc3ccccc3n2c(=O)/c1=C\c1c(O)n(-c2ccc(Br)cc2)[nH]c1=O 24.7%
Cc1ccc2c(c1)C1C=CCC1C(C(=O)O)N2 (stereo not given) 38.6%
Cc1c(C(=O)O)cccc1-n1c(=O)c2cc3c(=O)n(-c4cccc(C(=O)O)c4C)c(=O)c3cc2c1=O -1.1%
COc1ccc(C2c3c(oc4ccccc4c3=O)C(=O)N2CC2CCCO2)cc1 (stereo not given) -2.4%
CCOc1cccc(=O)c2c(C)oc(C)c12 28% and 19.3%
CCCN1C(=O)/C(=C2\SC(=S)N(CCC(=O)O)C2=O)c2ccccc21 -0.7%
COc1cccc(CN(CC2CCCO2)S(=O)(=O)c2ccc(S(=O)(=O)NCC3CCCO3)cc2)c1OC (stereo not given) -2.5%
Cc1ccc(C)n1-c1sccc1C(=O)O 24.9%
CC1=NN(c2cccc(C(=O)O)c2)C(=O)/C1=C\c1ccco1 6.9%
CCOc1ccc(C(=O)Nc2ccc(NC(=O)c3ccccc3Cl)cc2)cc1Br -4.2%
N#Cc1cccc(-n2c(-c3ccccc3)nnc2-c2ccccc2)c1C#N -2.8%
Cc1nc(=O)c(-c2ccccc2)c(C)n1-c1ccccc1C(=O)O 6.5%
CCOC(=O)c1c(NC(=O)c2cccnc2)sc2c1CCCC2 6.4%
Cc1cc(N2C(=O)NC(=O)/C(=C\c3ccco3)C2=O)ccc1Br 40.3%
Cc1nc(=O)c(-c2ccccc2)c(C)n1-c1ccc(O)c(C(=O)O)c1 -3.3%
Nc1cc(S(=O)(=O)O)cc2cccc(S(=O)(=O)O)c12 4.7%
Cn1c(CN2CCCCC2)nc2cc(NC(=O)c3ccccc3)ccc21 1.9%
CCCn1c(=N)n(CC(=O)C(C)(C)C)c2ccccc21 7.1%
O=[N+]([O-])c1ccc(O)c(-c2cc(C(F)(F)F)nc(-c3ccccc3)n2)c1 4.6%
COc1ccc(OC)c(C=NN2CCN(Cc3ccccc3Cl)CC2)c1 -1.8%
CC(C)(C)NC(=O)c1cccc(N2C(=O)c3cccc([N+](=O)[O-])c3C2=O)c1 1.9%
Cc1c(NS(=O)(=O)c2cc(Cl)ccc2Cl)cccc1[N+](=O)[O-] -2.4%
O=C(Nc1ccc2c(c1)OCCO2)c1cnc2ccccn2c1=O 0.6%
Cc1c(C(=O)Nc2ccc3oc(-c4ccc(Cl)cc4Cl)nc3c2)cccc1[N+](=O)[O-] -1.5%
CCN1C(=O)/C(=C2\SC(=O)N(Cc3ccccc3)C2=O)c2ccccc21 -2.9%
Cc1ccc(/C(N)=N/OC(=O)c2ccc(Br)cc2)cc1 1.1%
COc1cccc(C(=O)CSc2nnc(COc3cccc4cccnc34)o2)c1 3.7%
Cc1ccc(/C(N)=N/OC(=O)c2ccccc2F)cc1 2.5%
COc1ccc(-c2cc(C(F)(F)F)nc(-n3cc(Br)cn3)n2)cc1 -0.2%
O=C1C(=Cc2ccc(I)o2)C(=O)c2ccccc21 10.7%
O=C(N/N=C/c1ccccc1OCc1ccccc1)c1ccccc1O 6%
Cc1cc(NC(=O)CN2CCN(c3ccccc3F)CC2)nc2c1c(=O)oc1ccccc12 1.7%
Cc1cc(C)c(C(=O)CSc2n[nH]c(=O)n2C2CC2)cc1C 0.8%
CCCOc1c(Cl)cc(/C=C2/SC(=S)NC2=O)cc1OC 1.3%
O=C(O)C1Nc2c(O)cccc2C2C=CCC12 (stereo not given) 16.1%
Nc1nnn(Cc2ccccc2)n1 -0.8%
Cc1ccc(NC(=O)c2ccccc2O)cc1 2.2%
CC(C)c1ccc(-c2nc(N)c3c(=O)oc4ccccc4c3n2)cc1 0.4%
COc1ccc2c(c1)C1C=CCC1C(C(=O)O)N2 (stereo not given) 31.6%
COc1ccc(Br)cc1/C=C/C(=O)Nc1cccc(NC(=O)c2ccccc2Cl)c1 -1%
N#Cc1cc2c(nc1SCc1ccc(Br)cc1)CCCC2 -3.8%
CCn1c2ccccc2c2cc(CN3CCN(C(=O)CC(C)C)CC3)ccc21 -0.3%
O=C(O)CCN1C(=O)/C(=C/c2ccc(-c3ccc([N+](=O)[O-])cc3)o2)SC1=S 1.7%
Cc1ccc(C)c(S(=O)(=O)Nc2ccc3sc(C)nc3c2)c1 -3.2%
Cc1ccc(-c2cc(C(=O)N/N=C/c3ccc([N+](=O)[O-])cc3)[nH]n2)cc1 1.8%
COc1ccc(/C=C/C(=O)Nc2nc(C)c(C)s2)cc1OC -0.1%
Cc1ccc(C)n1-c1ccc(Br)cc1C(=O)O 7.4%
CC1(C)C2CCC1(C)C(NC(=O)C1CC3c4ccccc4C1c1ccccc13)C2 (stereo not given) 1.1%
O=C(O)C1Nc2c(C(=O)N3CCOCC3)cccc2C2C=CCC12 (stereo not given) 17.9%
CC(=O)NS(=O)(=O)c1ccc(NC(=O)c2ccc([N+](=O)[O-])cc2)cc1 6.8%
Cc1cc(N)ccc1-n1c(C)ccc1C -2.7%
O=C1c2ccccc2C(=O)N1/N=C/c1ccc(O)cc1O -1.5%
O=C(O)CCCN1C(=O)/C(=C/c2cccc(Br)c2)SC1=S 6.7%
COc1ccc(CCNC(=O)CSc2nc3ccccc3o2)cc1OC 0.2%
N#CCOc1ccccc1/C=N/c1sc2c(c1C#N)CCCC2 -0.5%
CC(=O)C(C(C)=O)c1c(Cl)c(O)c(O)c2c(C(=O)c3ccccc3)coc12 1%
CC(=O)NS(=O)(=O)c1ccc(NC(=O)c2ccccc2F)cc1 6%
Cc1oc(-c2ccc(Cl)cc2)nc1CN1CCCC(C(=O)NCc2ccco2)C1 (stereo not given) 0.5%
Cc1cccc(-c2cc3nc(C)cc(NCCCN(C)C)n3n2)c1 4.1%
CCOc1ccc(N2C(=O)/C(=C/c3ccc(OCc4cccc(C(=O)O)c4)cc3)C(=O)NC2=S)cc1 5.7%
O=C(N/N=C/c1cccc([N+](=O)[O-])c1)c1cc(-c2ccc(Cl)cc2)n[nH]1 4.6%
COc1cccc(C2NC(=O)NC(C)=C2C(=O)OCCc2ccccc2)c1OC (stereo not given) -3%
O=C(Nc1ccc2nc(-c3cccs3)c(-c3cccs3)nc2c1)NC1CC1 2.3%
CCc1nnc(SCC(=O)N2CCCc3ccccc32)nc1CC 0.4%
Oc1c(Cl)cc(Cl)cc1Sc1cc(Cl)cc(Cl)c1O 7.6%
O=S(=O)(c1cc(Cl)cc(Cl)c1O)c1cc(Cl)cc(Cl)c1O 8.8%
COCC(=O)Nc1nc(-c2ccccc2)c(C)s1 -1.9%
CC1(C)OC(=O)C(=Cc2ccc(-c3ccc(Cl)cc3Cl)o2)C(=O)O1 -3.2%
O=C1c2oc3ccc(F)cc3c(=O)c2C(c2ccccc2)N1CC1CCCO1 (stereo not given) -3.1%

displacement, active:
CCOC(=O)c1c(C)nc(C)nc1NC(=O)c1ccccc1 85.3%
CCOc1ccc(N2C(=O)/C(=C/c3ccc(I)o3)C(=O)NC2=S)cc1 96.7%
COc1ccccc1N1C(=O)C(=Cc2cccn2C)C(=O)NC1=S 69.9%
CCOC(=O)C(=O)Nc1ccc(NC(C)=O)cc1 56.6%
Cc1ccc(C)n1-c1ccc(Cl)cc1C(=O)O 104%
COc1cc(/C=C2/SC(=S)NC2=O)cc(Cl)c1OCc1ccc(Cl)cc1Cl 94.8%
COc1ccc(Cn2c(C)nc3c(c2=O)c2nc4ccccc4nc2n3Cc2ccco2)cc1 69.5%
N#Cc1c2c(c(NCCCCO)n3c1nc1ccccc13)CCC2 55%
Cc1ccc(C)n1-c1ccc(Cl)c(C(=O)O)c1 83.5%
O=C(O)C1Nc2c(Cl)cc(Cl)cc2C2C=CCC12 (stereo not given) 78%
COc1cc(/C=C2/SC(=S)NC2=O)cc(Cl)c1OCc1cccc2ccccc12 99.9%
Cc1c(Cl)ccc2c1NC(C(=O)O)C1CC=CC21 (stereo not given) 95.7%
O=C1C=CC2=C3Oc4c(ccc5cc(O)ccc45)C(c4ccccc4C(=O)O)C3C=CC2=C1 (stereo not given) 60.9%
Cc1c(NC(=O)c2ccccc2[N+](=O)[O-])cccc1-c1nc2cc(Cl)ccc2o1 60.1%
Cc1ccc(C(=O)O)cc1-n1c(C)ccc1C 67.8%
